The text below walks through data of PubChem BioAssay (NCATS).

A short description of test [1]: qHTS of pediatric cancer cell lines to identify multiple opportunities for drug repurposing: Primary screen for TC32 cells (AID 1347089). Further: nearly all actives have a fitted effect of over 60% in size. The procedure, abridged:
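In the primary qHTS, MIPE compounds were tested at 11 concentrations (0.78 nM to 46 µM) and NPC compounds at 8 (0.59 nM to 46 µM) on TC32 cells for 48 h. CellTiter-Glo luminescence gave viability.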
On the technique in general: qHTS replaces the single test concentration by a dilution series.

Test [2] is described as follows: qHTS of pediatric cancer cell lines to identify multiple opportunities for drug repurposing: Primary screen for DAOY cells (AID 1347090). Further: nearly all actives have a fitted effect of over 55% in size. The procedure, abridged:
(§1)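 Cell viability, CellTiter-Glo luminescence; 500-1,000 cells/well, 8- or 11-point titration, 48 h compound exposure at 37 degrees C, 5% CO2. Controls: DMSO neutral, bortezomib 2.3 µM final as positive.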

Test [3] is described as follows: qHTS of pediatric cancer cell lines to identify multiple opportunities for drug repurposing: Primary screen for SJ-GBM2 cells (AID 1347091). The procedure, abridged: as §1
Test [4] is described as follows: qHTS of pediatric cancer cell lines to identify multiple opportunities for drug repurposing: Primary screen for A673 cells (AID 1347092). Further: nearly all actives have a fitted effect of over 45% in size. In outline:
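48 h compound exposure, A673, 500-1,000 cells/well, 37 degrees C/5% CO2. MIPE: 11-point, 0.78 nM-46 µM; NPC: 8-point, 0.59 nM-46 µM (final). Readout CellTiter-Glo luminescence after 15 min RT.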

Test [5] can be described thus: qHTS of pediatric cancer cell lines to identify multiple opportunities for drug repurposing: Primary screen for SK-N-MC cells (AID 1347093). The procedure, abridged: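 Metabolically active cells were quantified by ATP-dependent luminescence (CellTiter-Glo, 15 min at room temperature) following 48 h treatment. Cells had been plated at 500-1,000 per well and settled for 5 h beforehand.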

A short description of test [6]: qHTS of pediatric cancer cell lines to identify multiple opportunities for drug repurposing: Primary screen for BT-37 cells (AID 1347094). In outline: (§2)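 Primary screen of approved and investigational compounds on cells in growth media at 37 degrees C, 5% CO2. MIPE set at 11-point and NPC set at 8-point dilutions; viability scored by ATP-based luminescence at 48 hours.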

Test [7] is described as follows: qHTS of pediatric cancer cell lines to identify multiple opportunities for drug repurposing: Primary screen for NB-EBc1 cells (AID 1347095). In outline:
as §2

Test [8] can be described thus: qHTS of pediatric cancer cell lines to identify multiple opportunities for drug repurposing: Primary screen for U-2 OS cells (AID 1347096). Further: nearly all actives have a fitted effect of over 50% in size. The procedure, abridged: (§3)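 Cells (500-1,000/well) rested 5 h, then received compounds for 48 h; metabolically active cells were measured by CellTiter-Glo luminescence. Final concentrations spanned up to 46 µM (MIPE, 11-point) or 0.59 nM-46 µM (NPC, 8-point) in primary screens, 11-point in follow-ups.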

Test [9] is described as follows: qHTS of pediatric cancer cell lines to identify multiple opportunities for drug repurposing: Primary screen for SK-N-SH cells (AID 1347098). Further: nearly all actives have a fitted effect of over 65% in size. In outline: as §3
Test [10] can be described thus: qHTS of pediatric cancer cell lines to identify multiple opportunities for drug repurposing: Primary screen for NB1643 cells (AID 1347099). Further: nearly all actives have a fitted effect of over 50% in size. In outline:
as §2

Test [11] is described as follows: qHTS of pediatric cancer cell lines to identify multiple opportunities for drug repurposing: Primary screen for LAN-5 cells (AID 1347100). The procedure, abridged: as §3
Test [12] can be described thus: qHTS of pediatric cancer cell lines to identify multiple opportunities for drug repurposing: Primary screen for BT-12 cells (AID 1347101). Further: nearly all actives have a fitted effect of over 25% in size. The procedure, abridged: as §3
Test [13] is described as follows: qHTS of pediatric cancer cell lines to identify multiple opportunities for drug repurposing: Primary screen for Rh18 cells (AID 1347102). Further: nearly all actives have a fitted effect of over 65% in size. In outline:
as §3

A short description of test [14]: qHTS of pediatric cancer cell lines to identify multiple opportunities for drug repurposing: Primary screen for OHS-50 cells (AID 1347103). Further: nearly all actives have a fitted effect of over 40% in size. In outline:
as §3

A short description of test [15]: qHTS of pediatric cancer cell lines to identify multiple opportunities for drug repurposing: Primary screen for RD cells (AID 1347104). Further: nearly all actives have a fitted effect of over 55% in size. The procedure, abridged:
as §2

A short description of test [16]: qHTS of pediatric cancer cell lines to identify multiple opportunities for drug repurposing: Primary screen for Saos-2 cells (AID 1347097). Further: nearly all actives have a fitted effect of over 40% in size. The procedure, abridged: as §2

Inconclusive results are not listed. Unmarked numbers belong to inactive results. Calls of active or inactive are those of the source. The call rests on the fitted dose curve; in most records, active means well fitted curve in the direction sought with a large enough effect; inconclusive means small, poorly fitted or top-dose-only effect, or another doubt; inactive means no such curve, though single readings can be large; an effect the other way counts as inactive or inconclusive.
Potency means the concentration at half of the fitted maximal effect.

On to `Cc1ccccc1OCC(O)CO` (stereo not given), for which the Potency entry in [1], in [2], in test [3], in [4], in test [5] and in test [6] was “inactive” throughout. In addition, the Potency result in [7], in [8], in test [9], in test [10], in test [11] and in test [12] was “inactive” in each case. Moreover, the Potency result in [13], in test [14] and in test [15] was “inactive” throughout.
Take `CCN(CC)CCNC(=O)c1cc(Br)c(N)cc1OC`: the Potency result in test [1], in test [2], in test [3], in [4], in test [5] and in [6] was “inactive” each time. The Potency entry in test [7], in test [8], in test [16], in test [9], in test [11] and in test [12] was “inactive” in each case. The Potency entry in test [13], in test [14] and in test [15] was “inactive” throughout.
With `NS(=O)(=O)c1cc2c(cc1Cl)NC(CC1CCCC1)NS2(=O)=O` (stereo not given), the Potency result in test [1], in test [2], in test [3], in test [4], in test [5] and in [6] was “inactive” each time. Moreover, the Potency entry in test [7], in test [8], in [16], in test [9], in [11] and in test [12] was “inactive” throughout. The Potency result in [13] and in test [15] was “inactive” throughout.
On to `OC[C@H]1O[C@@H]2O[C@H]3[C@H](O)[C@@H](O)[C@@H](O[C@H]4[C@H](O)[C@@H](O)[C@@H](O[C@H]5[C@H](O)[C@@H](O)[C@@H](O[C@H]6[C@H](O)[C@@H](O)[C@@H](O[C@H]7[C@H](O)[C@@H](O)[C@@H](O[C@H]8[C@H](O)[C@@H](O)[C@@H](O[C@H]1[C@H](O)[C@H]2O)O[C@@H]8CO)O[C@@H]7CO)O[C@@H]6CO)O[C@@H]5CO)O[C@@H]4CO)O[C@@H]3CO`, for which the Potency entry in test [1], in [2], in [3], in [4], in [5] and in [6] was “inactive” in each case. The Potency entry in test [7], in test [8], in test [9], in [10], in [11] and in [12] was “inactive” throughout. The Potency result in test [13], in test [14] and in [15] was “inactive” throughout.
`C=C[C@H]1CN2CC[C@H]1C[C@@H]2[C@@H](O)c1ccnc2ccc(OC)cc12`: the Potency entry in [1], in test [2], in test [3], in test [4], in test [5] and in test [6] was “inactive” in each case. The Potency result in test [7], in test [8], in test [9], in test [10], in test [11] and in test [13] was “inactive” each time. Also, the Potency result in test [14] and in [15] was “inactive” in each case.
`COc1cc(C(=O)N2CCCCCCC2)cc(OC)c1OC`: the Potency result in test [1], in test [2], in test [3], in [4], in test [5] and in test [6] was “inactive” in each case. In addition, the Potency result in test [7], in [8], in test [9], in test [10], in test [11] and in [13] was “inactive” each time. In addition, the Potency result in [15] is “inactive”.
`C/C=C/c1ccc(O)c(OC)c1`: the Potency entry in test [1], in test [2], in test [3], in [4], in test [5] and in test [6] was “inactive” in each case. Besides, the Potency result in [8], in [16], in test [9], in test [10], in test [11] and in test [12] was “inactive” in each case. In addition, the Potency result in [13] and in test [15] was “inactive” in each case.
As to `C[C@@]12C(=O)OC(=O)[C@]1(C)C1CCC2O1`, the Potency in [1] was 6.64 µM (active); in test [2] it was 3.35 µM (active); in [3], 2.37 µM (active); in test [4], 6.68 µM (active); in test [5], 2.37 µM (active); in [7], 2.37 µM (active). Further, the Potency in test [8] was 3.35 µM (active); in test [16], 1.5 µM (active); in test [9], 3.44 µM (active); in [10], 1.19 µM (active); in [11], 2.66 µM (active); in test [12] it was 6.92 µM (active). Besides, the Potency was 1.88 µM (active) in test [13] and 4.73 µM (active) in test [15].
`CO[C@]12C[C@@H](COC(=O)c3cncc(Br)c3)CN(C)[C@@H]1Cc1cn(C)c3cccc2c13`: the Potency entry in test [1], in test [2], in test [3], in test [4], in [5] and in [7] was “inactive” each time. In addition, the Potency result in test [8], in test [16], in test [10], in test [11], in [12] and in test [13] was “inactive” in each case. In addition, the Potency entry in test [14] and in test [15] was “inactive” throughout.
Regarding `C[C@H]1O[C@@H](O[C@H]2CC[C@@]3(C)[C@H](CC[C@@H]4[C@@H]3C[C@@H](O)[C@]3(C)[C@@H](C5=CC(=O)OC5)CC[C@]43O)C2)C[C@H](O)[C@@H]1O[C@H]1C[C@H](O)[C@H](O[C@H]2C[C@H](O)[C@H](O[C@@H]3O[C@H](CO)[C@@H](O)[C@H](O)[C@H]3O)[C@@H](C)O2)[C@@H](C)O1`, the Potency in [1] is 0.374 µM (active); in test [2], 0.266 µM (active); in test [3] it was 0.0841 µM (active); in test [4], 0.266 µM (active); in test [5], 0.168 µM (active); in test [6], 0.123 µM (active). Further, the Potency in [7] is 0.188 µM (active); in test [9], 0.386 µM (active); in test [10] it was 0.668 µM (active); in test [11], 0.237 µM (active); in [12] it was 0.309 µM (active); in [14] it was 0.219 µM (active). Besides, the Potency in test [15] was 0.15 µM (active).
For `Cc1cccc(C)c1NC(=O)CN1CCCCCC1`, the Potency result in test [1], in test [2], in test [3], in [4], in test [5] and in test [6] was “inactive” throughout. For the same compound, the Potency entry in test [8], in test [16], in test [9], in test [10], in [11] and in test [12] was “inactive” throughout. Moreover, the Potency entry in test [13], in test [14] and in [15] was “inactive” in each case.
Consider `Cc1nc(-c2ccc(Cl)cc2)oc1COC(C)(C)C(=O)O`, for which the Potency entry in test [1], in [2], in [3], in [4], in test [5] and in [6] was “inactive” each time. Further, the Potency result in [7], in [8], in [11], in test [12], in [13] and in test [14] was “inactive” in each case. Besides, in test [15], the Potency result was “inactive”.
Turning to `N#C/C(=C1\SCC(c2ccccc2Cl)S1)n1ccnc1` (stereo not given), the Potency entry in [1], in test [2], in test [3], in test [4], in test [5] and in [6] was “inactive” throughout. Also, the Potency entry in test [8], in test [16], in test [9], in [10], in [11] and in [12] was “inactive” throughout. Besides, the Potency result in test [13] and in test [15] was “inactive” each time.
Take `CCNC(=O)NCc1cccc(Cl)c1`: the Potency result in test [1], in test [2], in test [3], in test [4], in test [5] and in test [6] was “inactive” each time. The Potency result in test [7], in [8], in test [9], in test [11], in test [12] and in test [13] was “inactive” in each case. Moreover, the Potency result in test [15] is “inactive”.
Take `CCOCCn1c(N2CCCN(C)CC2)nc2ccccc21`: the Potency result in [1], in test [2], in [3], in [4], in test [5] and in test [6] was “inactive” in each case. Moreover, the Potency result in test [7], in [8], in [10], in test [11], in test [12] and in [13] was “inactive” each time. Moreover, the Potency result in [15] is “inactive”.
Take `CC(=O)OCC(=O)[C@H]1CC[C@H]2[C@@H]3CCC4=CC(=O)CC[C@]4(C)[C@H]3CC[C@]12C`: the Potency result in test [1], in test [2], in test [3], in [4], in [5] and in test [6] was “inactive” each time. Also, the Potency result in test [8], in test [16], in test [9], in test [10], in [11] and in test [13] was “inactive” each time. Also, in [15], the Potency entry was “inactive”.
For the compound `CCc1ccc(C(=O)C(C)CN2CCCCC2)cc1` (stereo not given), the Potency entry in test [1], in [2], in test [3], in test [4], in test [5] and in [6] was “inactive” throughout. Besides, the Potency result in test [7], in test [8], in test [10], in test [11], in [13] and in [14] was “inactive” each time. For the same compound, the Potency entry in test [15] was “inactive”.
